Out of some 65,000 compounds screened, about 450 (0.69%) were called active. This is one part of a sample in which actives are shown more often than they occur. Values without a mark were called inactive.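 Rule for the calls: active = HER2 level under 5% of the carrier-only control; inconclusive = no clear call, values can overlap the other calls; inactive = the rest.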

This note sets out measurements from PubChem BioAssay AID645 (SRMLSC, 2007).

Sequence of Receptor tyrosine-protein kinase erbB-2 (Homo sapiens) (P04626 whole entry, looked up): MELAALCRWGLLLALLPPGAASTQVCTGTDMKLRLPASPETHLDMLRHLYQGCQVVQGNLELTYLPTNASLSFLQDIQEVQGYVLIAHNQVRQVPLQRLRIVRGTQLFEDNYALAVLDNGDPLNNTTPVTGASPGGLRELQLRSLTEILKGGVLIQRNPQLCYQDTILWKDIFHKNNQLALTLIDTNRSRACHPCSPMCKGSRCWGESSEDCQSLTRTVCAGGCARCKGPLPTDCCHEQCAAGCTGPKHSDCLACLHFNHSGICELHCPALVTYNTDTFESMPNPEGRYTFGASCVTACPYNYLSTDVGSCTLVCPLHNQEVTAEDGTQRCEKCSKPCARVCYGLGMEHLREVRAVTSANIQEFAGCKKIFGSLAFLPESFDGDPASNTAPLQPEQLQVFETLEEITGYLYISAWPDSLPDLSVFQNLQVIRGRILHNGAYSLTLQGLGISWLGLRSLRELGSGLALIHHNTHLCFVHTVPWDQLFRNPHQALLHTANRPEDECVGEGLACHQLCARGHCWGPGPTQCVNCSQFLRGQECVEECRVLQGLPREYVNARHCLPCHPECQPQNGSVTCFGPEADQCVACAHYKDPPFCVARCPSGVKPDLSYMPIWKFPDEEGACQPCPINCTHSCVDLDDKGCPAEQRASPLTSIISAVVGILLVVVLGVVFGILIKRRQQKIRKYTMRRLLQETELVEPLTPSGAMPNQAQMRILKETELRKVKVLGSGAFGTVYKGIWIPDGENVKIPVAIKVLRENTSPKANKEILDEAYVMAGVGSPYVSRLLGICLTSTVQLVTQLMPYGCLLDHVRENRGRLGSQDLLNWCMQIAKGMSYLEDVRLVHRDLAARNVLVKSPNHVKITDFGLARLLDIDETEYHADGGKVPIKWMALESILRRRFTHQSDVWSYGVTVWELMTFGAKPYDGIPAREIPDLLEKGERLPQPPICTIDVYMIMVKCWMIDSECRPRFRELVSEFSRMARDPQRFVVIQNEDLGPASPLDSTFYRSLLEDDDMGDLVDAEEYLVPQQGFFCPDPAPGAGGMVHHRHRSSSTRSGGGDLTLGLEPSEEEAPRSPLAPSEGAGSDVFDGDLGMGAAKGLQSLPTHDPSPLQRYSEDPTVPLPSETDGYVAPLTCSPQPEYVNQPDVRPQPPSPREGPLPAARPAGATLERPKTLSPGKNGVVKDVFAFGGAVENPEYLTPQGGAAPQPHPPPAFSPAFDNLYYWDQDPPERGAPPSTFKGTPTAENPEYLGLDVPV

This assay has as its target Receptor tyrosine-protein kinase erbB-2 (Homo sapiens) (UniProt P04626). The assay can be described thus: inhibitors of Her2 protein expression, primary screen, SKBR-3 cells, AlphaScreen, 66K library (AID 645).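 Note: 100% = DMSO carrier and 0% = 500 nM PU-H71 HSP90 inhibitor; lower value means stronger loss of Her2 protein.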 To be noted: SKBR-3 HER2 protein level, 18-24 h, at 10 µM, active compounds read low.
As to `COc1ccc(C(CNC(=O)c2cccnc2SC)N2CCOCC2)cc1` (stereo not given), the HER2 level % of control is 106%.
The figure for `COc1ccc(CC(=O)Nc2nc3n(n2)C(c2ccccc2)CC(=O)N3)cc1OC` (stereo not given) is 104%; for `N#Cc1ccc(CSc2nnc(-c3ccccn3)n2-c2ccc(Cl)cc2)cc1` it is 41.4%; for `Clc1cccc(Cl)c1Cn1nnc(-c2cccs2)n1` it is 89.2%.
Next, `O=C(c1ccc2c(c1)N(Cc1ccc(F)cc1)C(=O)CS2)N1CCOCC1`: 98.6%.
With `Cc1ccc(N2CCN(S(=O)(=O)N(C)C)CC2)cc1Cl`, the HER2 level % of control was 105%.
As for `Cc1cc(C)c(C(=O)CN2C(=O)CCC2=O)cc1C`, the HER2 level % of control was 93.5%.
On to `O=C(c1ccco1)N1CCN(C(=O)C2c3ccccc3Oc3ccccc32)CC1`, for which the HER2 level % of control was 100%.
The figure for `O=C(NC(=O)c1ccc(Cl)c(Cl)c1)OC1CCS(=O)(=O)C1` (stereo not given) is 106%; for `O=C(C(NS(=O)(=O)c1cccc2nsnc12)c1ccccc1)N1CCN(c2ccccn2)CC1` (stereo not given) it is 70.8%.
Regarding `Cn1c2c(c(=O)n(C)c1=O)C1c3ccccc3OCC1C(C)(C)O2` (stereo not given), the HER2 level % of control was 99.2%.
Next, `O=C1CSC(=O)N1CCOCCN1C(=O)CSC1=O`: 104%; `Cn1c(SCC(=O)Nc2cccc(O)c2)nnc1-c1ccc(S(=O)(=O)N2CCOCC2)cc1`: 100%.
The figure for `COc1ccccc1CNC(=O)Cn1cc2c(n1)CCCC2` is 95.6%; for `Cc1nnc(NC2=NCCCCC2)o1` it is 106%; for `O=C(Nc1cccc(Cl)c1)OCc1ccccn1` it is 91.3%.
As to `Cc1ccc(NC(=O)C2CC(c3ccc(F)cc3)=NO2)cc1` (stereo not given), the HER2 level % of control was 127%.
Regarding `CCOC(=O)Cc1csc(NC(=O)C(C)(C)C)n1`, the HER2 level % of control was 135%.
Take `c1ccc2cc3[nH]c(CN4CCCCC4)nc3cc2c1`: the HER2 level % of control was 96.1%.
Next, `CCOC(=O)C1CCCN(C(=O)CN(c2ccc(OC)cc2)S(=O)(=O)c2c(C)noc2C)C1` (stereo not given): 95.7%; `COCCOC(=O)C1=C(C)NC(=O)NC1c1ccc(Cl)cc1` (stereo not given): 95.6%; `Brc1ccc(OCCn2ccnc2)cc1`: 109%.
The figure for `Cc1nc2cc(-c3ccc(F)cc3)nn2c(N2CCOCC2)c1C` is 49.6%.
Next, `CC(C)c1ccc(OCC(O)Cn2cnc3ccccc32)cc1` (stereo not given): 83.1%.
As to `CCOC(=O)N1CCC(NC(=O)c2cnn3ccccc23)CC1`, the HER2 level % of control is 106%.
Consider `COc1ccccc1CNC(=O)CCn1c(=O)sc2ccccc21`, for which the HER2 level % of control was 92.5%.
For the molecule `CCOC(=O)c1c(C)n(C)c2ccc(OC)c(NC(=O)CN3CCC4(CC3)OCCO4)c12`, the HER2 level % of control was 34.4%.
For the molecule `CCC(=O)c1cc2c(cc1NC(=O)c1cccs1)OCCO2`, the HER2 level % of control was 102%.
Next, `CC(C)(C)NC(=O)Cn1nnc(-c2ccccc2Cl)n1`: 75.9%; `c1cc(-n2cnnn2)ccc1NC1=NCCC1`: 92.1%.
The figure for `C=CCn1c(N)c(C(=O)OCC(C)C)c2nc3ccccc3nc21` is 86%.
The figure for `CCN(CC)CCNC(=O)Cn1cnc2sc(C)c(S(=O)(=O)N3CCOCC3)c2c1=O` is 103%.
For `COC(=O)[C@H](Cc1ccccc1)NC(=O)N1CC(C)OC(C)C1` (stereo not given in full), the HER2 level % of control is 108%.
Regarding `Cc1ccc(OCC(O)CN2CCN(CC(O)COc3ccc(C)cc3Cl)CC2)c(Cl)c1` (stereo not given), the HER2 level % of control was 65.4%.
Next, `COc1ccc(C2C(C#N)=C(N)Oc3n[nH]c(C)c32)cc1CN1CCN(c2ccc(F)cc2)CC1` (stereo not given): 117%.
The figure for `CC(C)C(=O)N1CCN(CCN=CC2=C(O)CC(c3ccco3)CC2=O)CC1` (stereo not given) is 116%; for `CN(C)CCNC(=O)C(C(=O)c1ccccc1)n1ccccc1=O` (stereo not given) it is 99.7%.
Next, `O=C1c2ccccc2C(=O)N1CCc1nn[nH]n1`: 90.3%; `CC(NC(=O)CSc1nc2c(cc1C#N)CN(C)CC2)c1ccccc1` (stereo not given): 110%; `CCS(=O)(=O)NCCc1ccc(OC)c(OC)c1`: 90.2%.
Consider `O=C(C1CCN(S(=O)(=O)c2cccs2)CC1)N1CCCCCC1`, for which the HER2 level % of control is 100%.
The figure for `Cc1ccc(S(=O)(=O)N2CCC(C(=O)N[C@@H](C)C(=O)NCCc3ccccc3)CC2)cc1` is -21.9% (active).
Regarding `Nc1nonc1-c1noc(-c2ccc(Br)o2)n1`, the HER2 level % of control was 79.9%.
The figure for `COCC(C)N=CC1=C(O)CC(C)(C)CC1=O` (stereo not given) is 118%.
The figure for `COc1ccc(N2CCN(CCNC(=O)c3nnc(Cc4c(F)cccc4Cl)o3)CC2)cc1` is 103%; for `COc1ccc(-c2c(C)nn3c(N4CCC(C(=O)N5CCCCC5)CC4)cc(C)nc23)cc1OC` it is 83.2%.
With `CCOC(=O)c1c(NC(=O)CCC(=O)NCc2ccco2)sc2c1CCCC2`, the HER2 level % of control is 104%.
Turning to `Cc1c(CN2CCC(C)CC2)c(=O)n(-c2ccccc2)n1C`, the HER2 level % of control was 107%.
The figure for `CCCC1CC(C)(C(=O)Cn2[nH]c(=O)ccc2=O)OC1=O` (stereo not given) is 109%.
Regarding `COc1ccc(-c2nnc(SC(C)C#N)o2)cc1` (stereo not given), the HER2 level % of control was 127%.
The figure for `COCCNCCOCCOc1cccc(OC)c1` is 102%.
Next, `CC(C)C1C2=C(CC(C)(C)CC2=O)ON1c1ccccc1` (stereo not given): 89.9%.
The figure for `O=C(CN1C(=O)CCC1=O)Nc1ccc(S(=O)(=O)N2CCOCC2)cc1` is 103%; for `COc1ccccc1N1CCN(C(=O)c2ccc(S(=O)(=O)N3CCCCC3)cc2)CC1` it is 135%; for `c1ccc2cc(OCCN3CCCC3)ccc2c1` it is -25.1% (active).
Regarding `CCCCc1nccn1CCn1ccnc1CCCC`, the HER2 level % of control is 106%.
Next, `CCCc1[nH]nc2c1C(c1ccc(OC)c(Cn3nc(C)c(Br)c3C)c1)C(C#N)=C(N)O2` (stereo not given): -20.4% (active); `COc1cc(C2C(C(=O)c3ccc(C)o3)=C(O)C(=O)N2Cc2cccnc2)ccc1O` (stereo not given): 154%.
The figure for `N#Cc1c(NC(=O)CSc2nc3ccccc3c(=O)n2Cc2ccco2)sc2c1CCCC2` is 70.4%; for `CCC(C)n1[nH]c(=O)c2c(C)cc(C)nc21` (stereo not given) it is 116%.
The figure for `COc1ccc2oc(C)c(NC(C)=O)c2c1` is 71.5%; for `CC(=O)c1c(C)n(-c2ccc(N(C)C)cc2)c2ccc(OCC(N)=O)cc12` it is 64.8%.
On to `CC1=C(C)CC2C(=O)N(c3cccc4ccccc34)C(=O)C2C1` (stereo not given), for which the HER2 level % of control is 102%.
`Cc1cc(=O)[nH]c(SCc2cc(Cl)ccc2OC(F)F)n1`: the HER2 level % of control was 103%.
The figure for `COc1ccccc1N1CCN(C(=O)CN(Cc2ccc(Cl)cc2)S(C)(=O)=O)CC1` is 68.2%.
For `CCC(=O)NC(=Nc1nc2ccccc2s1)NC(=O)CC`, the HER2 level % of control was 76%.
`CCCCn1c(SCC(=O)NCC2CCCO2)nc2ccc(N3CCOCC3)cc2c1=O` (stereo not given): the HER2 level % of control was 92.5%.
Turning to `CSc1cccc(NC(=O)CSc2ccccc2)c1`, the HER2 level % of control was 95.7%.
The figure for `O=c1[nH]c(CSc2ncc(-c3ccc(F)cc3)n2Cc2ccco2)nc2ccccc12` is -21.8% (active); for `N#CCCn1cnc2ccccc21` it is 106%.
Next, `O=C(CSc1nnc(Cn2cnc3ccccc32)o1)c1ccccc1`: 107%.
The figure for `CCOC(=O)Cc1c(C)nc2c(C#N)c(C)nn2c1C` is 92.6%; for `O=c1[nH]c(-c2ccccc2)c(-c2ccccc2)[nH]1` it is 88.4%; for `COc1cccc(NC(=O)C(C)Oc2ccccc2)c1` (stereo not given) it is 87.6%.
Regarding `C/C(=C\C(=O)c1ccccc1)Nc1cccc(O)c1`, the HER2 level % of control was 58.9%.
`CCc1c(O)nc(SCC(=O)N2CCCCC2)n(-c2ccccc2C)c1=O`: the HER2 level % of control was 114%.
The figure for `CC1CC(c2ccccc2)n2nc(NC(=O)c3cccs3)nc2N1` (stereo not given) is 89%; for `CC(=O)Nc1ccc(S(=O)(=O)Nc2cccc(NC(=O)C(C)(C)C)c2)cc1` it is 127%.
As for `Cc1nc2ccc(S(=O)(=O)NC(C(=O)N3CCCCCC3)C(C)C)cc2s1` (stereo not given), the HER2 level % of control is 82.8%.
As to `O=C1CCc2cc(S(=O)(=O)N3CCC(C(=O)NCc4ccccc4Cl)CC3)ccc2N1`, the HER2 level % of control was 90.7%.
Next, `Brc1cnc(N2CCCC2)nc1N1CCCCC1`: 69.2%; `CS(=O)(=O)N(CC(=O)N1CCN(Cc2ccc3c(c2)OCO3)CC1)c1ccc2c(c1)OCO2`: 100%.
Next, `COc1ccc(CC(=O)Nc2ccc(-c3nnc(-c4ccccc4)o3)cc2)cc1`: 87.4%; `COc1ccccc1C(=O)N1CCNC(=O)C1CC(=O)Nc1ccc(Cl)cc1` (stereo not given): 67.3%; `COc1ccc(N2C(=O)CN=C2Nc2cccc(C)c2C)cc1OC`: 70.2%.
The figure for `CCCC1C(c2ccccc2)C(C#N)(C#N)C2(C#N)CC1(N)NC2=O` (stereo not given) is -19.3% (active); for `COc1ccc(C(=O)N2CCC(C(=O)Nc3cccc(C)c3)CC2)cc1OC` it is 97.1%; for `O=C(Nc1cc(=O)[nH]c2ncnn12)c1ccccc1Cl` it is 92%.
In the case of `COc1ccccc1N1CCN(Cc2nnnn2CCc2ccccc2)CC1`, the HER2 level % of control is 102%.
Consider `O=C(NCc1cccs1)c1ccc2c(c1)ncn2C1CCCC1`, for which the HER2 level % of control was 121%.
As for `CSC1=N/C(=C\C=C\c2cccs2)C(=O)S1`, the HER2 level % of control is 0.09% (active).
The figure for `O=S(=O)(Nc1ccccc1N1CCOCC1)c1ccc(Cl)s1` is 95.5%.
On to `CC(=O)Nc1nc(C)c(Cc2ccccc2)c(=O)[nH]1`, for which the HER2 level % of control is 142%.
For the molecule `COc1ccc(-c2nnc(SC(=O)N3c4ccccc4Sc4ccccc43)o2)cc1`, the HER2 level % of control is -15.7% (active).
The figure for `CCC1(C)N(O)C(C)(C)C(c2ccc(OC)cc2)=[N+]1[O-]` (stereo not given) is 90.2%; for `CCCCN(C)Cc1c(C)[nH]c2ccc(Cl)cc2c1=O` it is 88%; for `O=C(NCCCN1CCN(C2CCCCC2)CC1)Nc1ccccc1C(F)(F)F` it is 82.5%.
On to `CC(=O)Nc1ccc(NS(=O)(=O)c2cc(C)sc2C)cc1`, for which the HER2 level % of control is -22.3% (active).
The figure for `COc1ccc(NC(C)=O)cc1NC(=O)CN1CCN(C2c3ccccc3-c3ccccc32)CC1` is 71.4%; for `CC1CCC(NS(=O)(=O)c2ccc3c(c2)n(C)c(=O)c(=O)n3C)CC1` (stereo not given) it is 76.3%.
